Assay [1] can be described thus: qHTS RealTime-Glo MT Cell Viability Assay in HepG2 cells - 16 hour (AID 1224885). Note: nearly all actives have a fitted effect of over 50% in size. Note: potency is the fitted concentration of half-maximal effect. An outline of the steps:
(§1)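 Cell number in HepG2 cultures estimated from NanoLuc luminescence generated by metabolic reduction of a prosubstrate by living cells. The homogeneous, nonlytic format allowed repeated reads at 0, 8, 16, 24, 32 and 40 h of compound exposure.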

A short description of assay [2]: qHTS RealTime-Glo MT Cell Viability Assay in HEK293 cells - 24 hour (AID 1224886). Note: nearly all actives have a fitted effect of over 50% in size. Note: potency is the fitted concentration of half-maximal effect. The gist of the method:
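Homogeneous bioluminescent viability format in HEK293 cells (600 cells/well). Following 5 h at 37 C/5% CO2, 23 nL compound was pintooled; the signal was measured repeatedly during 40 h incubation.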

The nature of assay [3]: qHTS RealTime-Glo MT Cell Viability Assay in HEK293 cells - 8 hour (AID 1224887). Note: nearly all actives have a fitted effect of over 50% in size. Note: potency is the fitted concentration of half-maximal effect. The gist of the method: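 Measured as luminescence from the same continuously cultured HEK293 wells at successive time points (0, 8, 16, 24, 32, 40 h) after compound addition. Reagent present from seeding; dosing at 5 h; incubation 37 C.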
A short description of assay [4]: A CellTox Green Cytotoxicity Assay to monitor cytotoxicity in HEK293 cells - 16 hour (AID 1224888). Note: nearly all actives have a fitted effect of over 35% in size. An outline of the steps:
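Homogeneous no-lysis format: HEK293 cell suspension mixed with CellTox Green reagent, seeded, incubated 5 h at 37 C/5% CO2, then dosed by pintool with compound in DMSO.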

The nature of assay [5]: qHTS RealTime-Glo MT Cell Viability Assay in HepG2 cells - 0 hour (AID 1224889). Note: nearly all actives have a fitted effect of over 50% in size. The gist of the method:
as §1

Assay [6] in a line: A CellTox Green Cytotoxicity Assay to monitor cytotoxicity in HepG2 cells - 8 hour (AID 1224890). Note: nearly all actives have a fitted effect of over 45% in size. An outline of the steps: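 Fluorescent DNA-binding dye, 600 HepG2 cells/well, 5 h preincubation then compound in DMSO; same plates read at 0–40 h, 37 C.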
Assay [7] is described as follows: qHTS assay to identify small molecule antagonists of the estrogen receptor alpha (ER-alpha) signaling pathway using the BG1 cell line in the presence of 0.1 nM 17-beta-estradiol - cell viability counter screen (AID 1259241). Note: nearly all actives have a fitted effect of over 40% in size. The gist of the method: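 VM7Luc4E2, 4,000 cells/well, phenol red-free medium + 10% charcoal-stripped FBS; 24 hr plating; cpd + 0.1 nM E2 final, 22 hr 37C/5% CO2; CellTiter-Fluor 30 min, fluorescence.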

Assay [8] can be described thus: qHTS assay to identify small molecule antagonists of the androgen receptor (AR) signaling pathway using the MDA cell line in the presence of 0.5 nM R1881 - cell viability counter screen (AID 1259242). Note: nearly all actives have a fitted effect of over 45% in size. Note: potency is the fitted concentration of half-maximal effect. The gist of the method:
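Human breast carcinoma MDA-kb2 cells, cultured without CO2, receive compounds alongside 0.5 nM (final) R1881 agonist. After 16 hr at 37C, viability is taken as live-cell protease signal.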

A short description of assay [9]: qHTS assay to identify small molecule phospholipidosis (PLD) inducers (AID 1259344; active = well fitted curve in the direction sought with a large enough effect; an effect the other way counts as inactive or inconclusive). The gist of the method: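 Accumulated phospholipid, stained red by LipidTOX during 24 h compound treatment of HepG2 cells at 37 C, is quantified from images as pit number and intensity, normalised per cell using Hoechst-stained nuclei.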
Assay [10] is described as follows: qHTS assay to identify small molecule HDAC inhibitors (AID 1259364).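 Note: wild-type HCT-116 cells with endogenous class I/II HDAC activity; top concentration of the series differs between compounds; nearly all actives have a fitted effect of over 45% in size.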 An outline of the steps:
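After a 2 hr compound incubation (37C, 5% CO2), HCT-116 cells seeded at 1,500/well the day before received HDAC-Glo reagent; signal read as luminescence after 30 min at room temperature.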

Assay [11] in a line: qHTS assay to identify small molecule HDAC inhibitors - cell viability counter screen (AID 1259365). An outline of the steps:
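Luminescence from CellTiter-Glo, developed 30min at room temperature, reports viability of wild-type HCT-116 cells treated 2hr with compounds at 37 C and 5% CO2 after overnight plating.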

Assay [12] in a line: qHTS assay to identify small molecule antagonists of the sonic hedgehog signaling (Shh) pathway - cell viability counter screen (AID 1259367). Note: nearly all actives have a fitted effect of over 55% in size. Note: potency is the fitted concentration of half-maximal effect. The gist of the method: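 CellTiter-Fluor signal in conditioned medium-stimulated 3T3 Gli1-Luc cells, 23 hr compound exposure, 37C.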
A short description of assay [13]: qHTS assay to identify small molecule agonists of the sonic hedgehog signaling (Shh) pathway (AID 1259368; calls by dose curve;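 note: NIH/3T3-derived 3T3Gli1-Luc cells carrying a stable Gli1-driven firefly luciferase reporter; series mostly up to about 92 µM; nearly all actives have a fitted effect of over 15% in size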). An outline of the steps: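 Stable NIH/3T3 Gli1-Luc reporter clone; 24 hr cpd exposure after a 4 hr settling period; luminescence endpoint.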
Assay [14] addresses Estrogen receptor beta (Homo sapiens) (UniProt Q92731). Briefly: qHTS assay to identify small molecule agonists of the estrogen receptor beta (ER-beta) signaling pathway (AID 1259377; active = well fitted activation curve with a large enough effect in the signal ratio in the repeat runs, not every such curve was filed as active; the % refers to the signal ratio). The gist of the method:
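HEK293T ER-beta-UAS-bla; 2% charcoal-stripped FBS; cells pre-incubated 6 hr, compound 16 hr, 37C/5% CO2; LiveBLAzer B/G FRET substrate 2 h RT; fluorescence intensity read.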

For assay [15] the target is unchanged. Briefly: qHTS assay to identify small molecule antagonists of the estrogen receptor beta (ER-beta) signaling pathway (AID 1259378; active = well fitted inhibition curve with a large enough effect in the signal ratio in the repeat runs, not every such curve was filed as active; the % refers to the signal ratio). The gist of the method:
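Antagonist mode: compounds added to beta-lactamase reporter HEK293T ER-beta-UAS cells stimulated with E2 (1nM final), 16 hr at 37C. LiveBLAzer B/G FRET substrate, 2 hours room temperature, fluorescence read-out.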

Assay [16] has as its target Estrogen receptor (Homo sapiens) (UniProt P03372). Briefly: qHTS assay to identify small molecule antagonists of the estrogen receptor alpha (ER-alpha) signaling pathway using the BG1 cell line in the presence of 0.1 nM 17-beta-estradiol (AID 1259244). Note: nearly all actives have a fitted effect of over 50% in size. The gist of the method: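 Seeding of stripped-serum-adapted VM7Luc4E2 cells, 24 h attachment, compound transfer, then 0.1 nM final 17beta-estradiol; after 22 h incubation, ONE-Glo reagent and luminescence reading.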

Assay [17] is described as follows: qHTS assay to identify small molecule agonists of the sonic hedgehog signaling (Shh) pathway - cell viability counter screen (AID 1259366). Note: nearly all actives have a fitted effect of over 50% in size. Note: potency is the fitted concentration of half-maximal effect. An outline of the steps: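 Cytotoxicity counter screen run in the same wells as the Shh reporter assay. NIH/3T3 cells carrying a Gli1 response element–driven luciferase were treated with DMSO-dissolved compounds for 24hr, and live-cell protease activity was measured with CellTiter-Fluor.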

The target in assay [18] is Androgen receptor (Homo sapiens) (UniProt P10275). Briefly: qHTS assay to identify small molecule antagonists of the androgen receptor (AR) signaling pathway using the MDA cell line in the presence of 0.5 nM R1881 (AID 1259243). Note: nearly all actives have a fitted effect of over 50% in size. The gist of the method:
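Cells: MDA-kb2 (MMTV-luc). Stimulus: 0.5 nM R1881. Time: 16 hr, 37C, no CO2. Detection: ONE-Glo luminescence after 30 min at RT.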

Assay [19] can be described thus: qHTS assay to identify small molecule antagonists of the sonic hedgehog signaling (Shh) pathway (AID 1259369; calls by dose curve; note: nearly all actives have a fitted effect of over 45% in size; note: potency is the fitted concentration of half-maximal effect). An outline of the steps:
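Gli1 transcriptional reporter (firefly Luc) in NIH/3T3 background, conditioned-medium activated. 24hr exposure, luminescence endpoint.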

A number with no mark means an inactive call. Records with an inconclusive call do not appear. The source made the active and inactive calls. Unless noted, calls come from the whole dose curve; as a rule, active = well fitted curve in the direction sought with a large enough effect in the repeat runs; inconclusive = weak or mixed curves; inactive = no such curve, though single readings can be large; an effect the other way counts as inactive or inconclusive.

Estrogen receptor beta (Homo sapiens), sequence (Q92731 whole entry, looked up): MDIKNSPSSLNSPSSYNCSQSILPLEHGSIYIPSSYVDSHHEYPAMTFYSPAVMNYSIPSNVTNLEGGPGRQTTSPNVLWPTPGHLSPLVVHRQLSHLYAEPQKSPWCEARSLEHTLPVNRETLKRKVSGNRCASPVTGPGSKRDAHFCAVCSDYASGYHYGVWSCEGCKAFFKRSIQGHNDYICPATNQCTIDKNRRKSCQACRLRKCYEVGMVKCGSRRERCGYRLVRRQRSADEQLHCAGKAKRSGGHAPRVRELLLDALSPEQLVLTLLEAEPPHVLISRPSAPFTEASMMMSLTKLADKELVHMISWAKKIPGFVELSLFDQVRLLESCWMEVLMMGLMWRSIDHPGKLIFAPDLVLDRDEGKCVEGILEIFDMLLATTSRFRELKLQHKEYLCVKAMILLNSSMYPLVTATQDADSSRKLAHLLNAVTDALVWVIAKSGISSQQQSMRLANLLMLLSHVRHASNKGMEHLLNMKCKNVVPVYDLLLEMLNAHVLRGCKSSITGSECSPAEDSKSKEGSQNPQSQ
Estrogen receptor (Homo sapiens), sequence (P03372 whole entry, looked up): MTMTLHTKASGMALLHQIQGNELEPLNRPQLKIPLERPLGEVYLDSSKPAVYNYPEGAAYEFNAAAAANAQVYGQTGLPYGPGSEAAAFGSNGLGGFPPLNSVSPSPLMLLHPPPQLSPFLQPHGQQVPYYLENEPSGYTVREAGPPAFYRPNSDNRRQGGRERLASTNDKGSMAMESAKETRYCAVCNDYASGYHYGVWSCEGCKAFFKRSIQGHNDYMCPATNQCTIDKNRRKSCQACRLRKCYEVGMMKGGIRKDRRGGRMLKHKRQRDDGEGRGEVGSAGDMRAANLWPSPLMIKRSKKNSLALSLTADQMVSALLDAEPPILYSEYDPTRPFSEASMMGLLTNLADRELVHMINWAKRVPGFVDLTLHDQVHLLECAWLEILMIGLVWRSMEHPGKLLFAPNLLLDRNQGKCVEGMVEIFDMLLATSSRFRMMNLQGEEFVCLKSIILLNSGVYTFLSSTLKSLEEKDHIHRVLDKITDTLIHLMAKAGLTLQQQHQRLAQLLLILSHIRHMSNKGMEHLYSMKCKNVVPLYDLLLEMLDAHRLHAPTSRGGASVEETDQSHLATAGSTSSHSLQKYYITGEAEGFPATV
Androgen receptor (Homo sapiens), sequence (P10275 whole entry, looked up): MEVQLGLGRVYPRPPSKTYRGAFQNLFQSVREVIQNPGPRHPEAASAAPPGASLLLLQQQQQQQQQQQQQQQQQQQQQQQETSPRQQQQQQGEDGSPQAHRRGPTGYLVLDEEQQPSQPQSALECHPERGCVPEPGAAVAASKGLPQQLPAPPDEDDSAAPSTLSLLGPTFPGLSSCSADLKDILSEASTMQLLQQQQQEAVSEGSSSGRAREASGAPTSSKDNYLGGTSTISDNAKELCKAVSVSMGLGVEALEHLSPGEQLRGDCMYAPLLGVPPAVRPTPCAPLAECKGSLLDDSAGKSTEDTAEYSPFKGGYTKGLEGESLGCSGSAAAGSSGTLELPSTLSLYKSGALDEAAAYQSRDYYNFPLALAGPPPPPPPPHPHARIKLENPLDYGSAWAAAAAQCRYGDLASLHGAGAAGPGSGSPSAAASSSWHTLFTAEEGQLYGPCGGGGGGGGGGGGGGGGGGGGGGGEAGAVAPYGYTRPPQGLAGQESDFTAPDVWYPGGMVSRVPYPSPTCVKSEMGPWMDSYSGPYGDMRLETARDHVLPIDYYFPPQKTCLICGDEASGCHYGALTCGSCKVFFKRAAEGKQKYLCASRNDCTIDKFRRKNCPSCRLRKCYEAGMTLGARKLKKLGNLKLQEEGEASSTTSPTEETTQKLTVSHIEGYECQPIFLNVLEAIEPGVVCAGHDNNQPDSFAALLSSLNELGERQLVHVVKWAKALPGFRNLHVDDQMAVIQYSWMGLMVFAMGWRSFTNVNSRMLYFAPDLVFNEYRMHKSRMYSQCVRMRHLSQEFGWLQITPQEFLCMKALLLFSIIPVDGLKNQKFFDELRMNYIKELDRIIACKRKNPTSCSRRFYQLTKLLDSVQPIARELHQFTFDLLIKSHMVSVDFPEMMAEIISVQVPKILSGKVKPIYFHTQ

Regarding `COc1cc([C@@H]2c3cc4c(cc3[C@@H](O[C@@H]3O[C@@H]5CO[C@@H](C)O[C@H]5[C@H](O)[C@H]3O)[C@H]3COC(=O)[C@H]23)OCO4)cc(OC)c1O`, the Potency result in assay [1], in assay [3], in [4], in [5], in [6] and in assay [7] was “inactive” in each case. Besides, the Potency entry in [8], in [9], in assay [10], in [11], in assay [13] and in assay [15] was “inactive” in each case. The Potency in assay [2] is 1.08 µM (active); in assay [12], 60.4 µM (active). The outcome in assay [14] was inactive.

Take `CN1CCN(c2ccccc2/C=C2\SCCN(c3ccc(Cl)c(Cl)c3)C2=O)CC1`: the Potency is 43.6 µM (active) in assay [1]; 12.3 µM (active) in assay [2]; 12.3 µM (active) in assay [3]; 48.6 µM (active) in assay [8]; 27.3 µM (active) in assay [17]; 54.5 µM (active) in assay [12]. Further, the Potency entry in [5], in [7], in [16], in assay [10] and in [13] was “inactive” in each case.

Consider `CC(C)(C)c1cc(CCC(=O)OCCSCCOC(=O)CCc2cc(C(C)(C)C)c(O)c(C(C)(C)C)c2)cc(C(C)(C)C)c1O`, for which the Potency result in assay [1], in assay [2], in [3], in assay [4], in [5] and in assay [6] was “inactive” in each case. Moreover, the Potency result in assay [7], in assay [8], in assay [18], in assay [16], in assay [10] and in assay [11] was “inactive” in each case. The Potency result in assay [17], in [12], in assay [13], in assay [19] and in assay [15] was “inactive” each time. The result in [14] was inactive.

On to `Cc1ccc2n[nH]nc2c1`, for which the Potency entry in [1], in assay [2], in assay [3], in [4], in assay [5] and in [6] was “inactive” throughout. In addition, the Potency result in assay [7], in assay [8], in assay [10], in assay [11], in [17] and in assay [12] was “inactive” in each case. Moreover, the Potency result in assay [13], in [19] and in assay [15] was “inactive” throughout. Also, the compound was called inactive in assay [14].

On to `CC(C)=NNC(N)=S`, for which the Potency entry in assay [1], in assay [2], in assay [3], in [5], in assay [7] and in assay [8] was “inactive” throughout. The Potency result in assay [16], in [10], in [11], in assay [17] and in assay [13] was “inactive” each time. Besides, in assay [14], the compound was classed as inactive.

Turning to `COc1cccc(-c2ccc(/C=C\CN3CCCCCC3)cc2Cl)c1`, the Potency in [1] was 43.4 µM (active); in [2], 43.4 µM (active); in assay [3], 48.7 µM (active); in assay [19], 10.8 µM (active). Moreover, the Potency entry in assay [5], in assay [10], in assay [11] and in assay [13] was “inactive” each time. In addition, the compound was classed as inactive in assay [14].

`COC(=O)c1ccc([N+](=O)[O-])cc1`: the Potency result in [1], in assay [2], in assay [3], in assay [4], in [5] and in assay [6] was “inactive” in each case. For the same compound, the Potency entry in [7], in [8], in [18], in assay [10], in assay [11] and in assay [17] was “inactive” each time. Besides, the Potency result in assay [12], in assay [13] and in [19] was “inactive” throughout.

These data come from PubChem BioAssay (Tox21).
